# Assay outcomes from PubChem.
# A selection: hits, their analogues and other compounds. The true share with any hit is near 31%.
# PLAP act = activators of human placental alkaline phosphatase. activation fold at 20 µM. actives 1.2% (n = 96,000). purified PLAP enzyme, luminescent substrate read-out; stronger effect = higher value; in the data active = activation fold above about 2
# CYP2C19 activ = increases human CYP2C19 enzyme activity. P33261. recombinant CYP2C19, luciferin-H EGE luminescence; stronger effect = higher value; 0 = fully inhibited enzyme, 1 = untreated enzyme. activation factor at 5 µM. 96,000 tested, under 10 active;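 active = activation factor of at least 2 at 5 µM in the primary screen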;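 note: 0 = wells with 2.5 mM tranylcypromine and 1 = vehicle-only wells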
# Target sequence (P33261 whole entry, looked up): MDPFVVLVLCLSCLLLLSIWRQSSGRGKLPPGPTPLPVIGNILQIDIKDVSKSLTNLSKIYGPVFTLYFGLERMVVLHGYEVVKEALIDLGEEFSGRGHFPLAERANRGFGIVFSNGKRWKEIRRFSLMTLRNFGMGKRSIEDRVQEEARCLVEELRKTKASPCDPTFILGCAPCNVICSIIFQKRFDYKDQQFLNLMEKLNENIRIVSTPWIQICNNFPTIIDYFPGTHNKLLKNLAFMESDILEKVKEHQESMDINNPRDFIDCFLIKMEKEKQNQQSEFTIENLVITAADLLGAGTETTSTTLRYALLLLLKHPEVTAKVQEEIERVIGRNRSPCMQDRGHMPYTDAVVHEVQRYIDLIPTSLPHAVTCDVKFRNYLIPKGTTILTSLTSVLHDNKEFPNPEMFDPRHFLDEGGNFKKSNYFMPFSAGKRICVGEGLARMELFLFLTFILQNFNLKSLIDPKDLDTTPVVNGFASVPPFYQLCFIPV
# CYP2C9 inh = blocks human cytochrome P450 2C9 | CYP2C9 Supersomes, luciferin-H conversion, luminescence | actives 20% (n = 96,000) | AID 777 | P11712 | inhibition, % at 5 µM;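 active = blocking of liver enzyme CYP2C9 beyond about 50% at 5 µM, limit read from the data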
# CYP2C19 inhib = human CYP2C19 inhibition; P33261; CYP2C19 Supersomes, luciferin-H EGE luminescence, 30 min; inhibition, % at 5 µM; actives 21% (n = 96,000);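 active = CYP2C19 inhibition above a set limit at 5 µM in the primary screen, cut at about 50% in these data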;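 note: plate controls were negative control wells for no effect and 2.5 mM tranylcypromine positive control for full effect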
# CYP2C9 act = increases human cytochrome P450 2C9 activity. recombinant CYP2C9, luciferin-H conversion, luminescence; stronger effect = higher value; factor 1 = untreated enzyme, 0 = blocked. AID 1024. actives 1.4% (n = 96,000). P11712. activation factor at 5 µM;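 active = activation factor of 2 or more for CYP2C9 at a 5 µM dose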;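 note: 0 = sulfaphenazole-blocked wells and 1 = vehicle-only wells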
# Numbers without * were called inactive; ! = not confirmed by another sample.
SMILES,PLAP act,CYP2C19 activ,CYP2C9 inh,CYP2C19 inhib,CYP2C9 act
Cc1cccc(-c2nc(CS(=O)CC(=O)NCc3cccs3)c(C)o2)c1 (stereo not drawn),1.7,0.6,60*,37,0.4
Cc1cc(Cl)cc(Br)c1OCCCN1C(=O)NC(C)(C)C1=O,1.4,0.1,39,90*,0.6
COc1ccc(N2CCN(C(=O)c3cn(C)c(=O)c4c3c3ccccc3n4C)CC2)cc1,1.3,1,9,3,0.9
O=C(Oc1ccc2c(-c3ccccc3)cc(=O)oc2c1)C1CCCCC1,1.2,0.7,32,32,0.7
COC(=O)c1ccccc1NC(=O)CSc1nccn1C,1,0.1,7,85*,0.9
CCCCN(CC)Cc1ccc(CNC(=O)Nc2ccc(OC)cc2OC)o1,1.3,1,2,0,1
CC(C)(C)c1ccc(OCCC(=O)NC2=NCCS2)cc1,1.1,0.9,-11,12,1.1
Cc1ccc(C2C3=C(CC(C)(C)CC3=O)Nc3n[nH]c(C)c32)cc1 (stereo not drawn),2*,0.7,13,26,0.9
CCOC(=O)C1CCCN(c2c(N3CCN(c4ccccn4)CC3)c(=O)c2=O)C1 (stereo not drawn),1.1,1,7,2,0.9
CCOC(=O)C1=C(C)NC(C)=C(C(=O)OCC)C1C(=O)OCC(=O)N1CCc2ccccc21,1.8,0.6,82*,38,0.2
COCc1cc(Sc2ccc(Cl)cc2)nc(-c2ccccc2)n1,1.1,1.1,-6,-7,1.1
O=C(O)c1cccc2c1C(=O)N(Cc1ccncc1)C2,1,1,6,-2,0.9
Cc1occc1-c1nnc(SCC(=O)N2CCOCC2)n1Cc1ccco1,1.3,1.1,-7,-13,1.1
O=C(c1ccco1)N1CCN(Cc2cccnc2)CC1,0.9,0.8,16,18,0.8
CCOc1ccc(S(=O)(=O)Nc2cccc(C(=O)N3CCN(c4ccc(OC)cc4)CC3)c2)cc1,1.7,0.4,60*,62*,0.4
CCOC(=O)CC(=O)CSc1ncnc2c1oc1ccccc12,1.1,0.6,39,44,0.6
Cc1ccc(Nc2nc(N)nc(CN3CCN(C(=O)c4ccco4)CC3)n2)cc1Cl,1.7,0.2,85*,78*,0.2
CCOc1cccc(CN2CCN(c3cccc(C(F)(F)F)c3)CC2)c1O,1.3,0.1,65*,93*,0.4
CCn1ncc(/C=N/NS(=O)(=O)c2ccc(Cl)cc2)c1C,1,0.3,88*,67*,0.1
CSc1nc(Oc2ccc(F)cc2F)cc(C(F)(F)F)n1,1,1,6,0,0.9
CC(=O)Nc1ccc(-n2nnnc2SCC(=O)N2CCN(C(=O)c3ccco3)CC2)cc1,1.4,0.9,10,10,0.9
O=C(NCc1ccco1)c1cc2nc(-c3cccs3)cc(C(F)(F)F)n2n1,1.2,0.7,56*,31,0.4
Cn1c(Cn2cnc3ccccc32)nc2ccccc21,0.8,0.8,1,17,1
CCCN1CCN(C(=O)Cn2c(=O)oc3cc(S(=O)(=O)NCc4ccccc4)ccc32)CC1,1.2,1.1,27,-9,0.7
Cc1ccc(NS(=O)(=O)c2ccc(NS(=O)(=O)c3cccs3)cc2)cc1,1.1,0.5,87*,50,0.1
SMILES,PLAP act,CYP2C19 activ,CYP2C9 inh,CYP2C19 inhib,CYP2C9 act
N#C/C=C(/N)N1CCN(c2ccc(Cl)c(Cl)c2)CC1,0.9,0.7,28,33,0.7
Cc1cccc(Oc2ccc(C(=O)NC3CCSC3=O)cn2)c1C (stereo not drawn),1.3,1.1,13,-9,0.9
Cc1ccc(S(=O)(=O)N2CCCCC2)cc1C(=O)Nc1ccc2cn[nH]c2c1,1.7,0.7,64*,31,0.4
CCOc1cc(S(=O)(=O)NCc2ccccc2)ccc1F,0.8,0.6,-65,38,1.6
Cc1ccc(NC(=S)N2CCN(C3CCCCC3)CC2)cc1,1.1,0.9,2,10,1
CC(=O)Cc1nsc(Nc2ccc3c(c2)OCCO3)n1,1.4,0.6,72*,45,0.3
Cc1ccc(C)c(N2CCN(CCCNC(=O)Cn3cc4c(n3)CCCCC4)CC2)c1,1.4,0.7,0,28,1
COC(=O)c1ccc2c(c1)S(=O)(=O)NC(=NCc1ccco1)S2,0.9,0.8,-22,22,1.2
O=C(CCCN1C(=O)c2ccccc2C1=O)Nc1sc2c(c1C(=O)NCc1ccco1)CCC2,1.4,0.4,96*,65*,0
Cn1c(SCc2cc(=O)n3cc(Br)ccc3n2)nnc1C1COc2ccccc2O1 (stereo not drawn),1.2,0.7,54*,30,0.5
COc1ccccc1N1C(=O)CCC1(C#N)c1ccc(Br)cc1 (stereo not drawn),1.4,0.4,69*,59*,0.3
COc1ccc(NC(=O)C2CC(=O)OC2(C)C)cc1 (stereo not drawn),0.9,0.9,-11,10,1.1
Cc1ccc(CC23CN4CCN(CC(C4)C2O)C3)c(C)c1 (stereo not drawn),1,0.9,-4,8,1
O=C(c1ccc(S(=O)(=O)N2CCCC2)cc1)N1CCCc2ccccc21,1.6,0,88*,97*,0.1
Cc1ccc(NC(=O)/C(=C\c2ccc3c(c2)OCO3)NC(=O)c2ccco2)cc1,1,0.9,84*,10,0.2
CC(=O)c1cccc(NC(=O)CN(c2cccc(F)c2)S(C)(=O)=O)c1,0.9,0.7,21,32,0.8
Cc1ccc(N2C(=O)C3Sc4[nH]c(=O)sc4C(c4ccccc4)C3C2=O)cc1 (stereo not drawn),0.7,0.6,43,37,0.6
Cn1c(SCC(=O)c2ccccc2)nnc1-c1cccc(N)c1,1.1,0.1,31,95*,0.7
Cc1ccc2nc(SCC(=O)NCc3ccco3)[nH]c2c1,1.1,0.8,41,17,0.6
CCCNC(=O)CS(=O)Cc1nc(-c2ccccc2C)oc1C (stereo not drawn),1.1,0.9,0,8,1
CC(C)Sc1nc(N2CCCC2)c2c(c1C#N)CC(C)(C)OC2,1,0.4,87*,61*,0.1
O=C(COC(=O)c1cccc(S(=O)(=O)N2CCc3ccccc32)c1)NC1CCS(=O)(=O)C1 (stereo not drawn),1.6,0.6,31,42,0.7
CCN(CC)c1ccc(-c2c(C#N)c(N)nc(OC)c2C#N)cc1,0.9,1,54*,3,0.5
CC(=C/c1ccccc1)/C=N/n1cnnc1,1.1,0.1,14,94*,0.9
Cn1cccc1C1Nc2ccccc2NC2=C1C(=O)CC(C)(C)C2 (stereo not drawn),1.2,1.3,0,-33,1
O=S(=O)(c1ccc(Cl)cc1)c1ccccn1,0.9,0.8,-108,17,2.1*
CCOCCOC(=O)C1=C(C)N(C)C(=O)NC1c1cc(Cl)c(O)c(OC)c1 (stereo not drawn),1,0.8,40,23,0.6
Cc1nn(-c2ccc3nnc(Br)n3n2)c(C)c1Br,0.9,0.9,20,8,0.8
Cc1ccsc1C(=O)Nc1nnc(-c2ccco2)o1,1.1,1,57*,0,0.4
